B2AR arrestin ag – ADRB2 beta-arrestin recruitment; P07550; 44,000 tested, under 10 active; HTLA Tango cells, beta-arrestin recruitment, luciferase luminescence, 18 h; Potency, µM (titrated, usually from 46.1 µM), usual class: activators;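 further: potency means the concentration at half of the fitted maximal effect; 0% = DMSO and full agonism = EC100 isoproterenol or metaproterenol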
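Tango cells expressing recombinant beta2-AR and beta-arrestin were treated with compounds (up to 46 microM titration) in DMEM with 1% FBS for 18 hr at 37 degrees C. Beta-arrestin recruitment drove tTA-dependent luciferase, read by luminescence; curves were fitted and classed.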
GALC G270D up – raises human GALC G270D mutant activity in cells; 145M-Twi-hGALC-G270D cells (Twitcher mouse brain line with human GALC G270D), HMU-beta-Gal fluorescence, 48 h; Potency, µM (top dose mostly 57.5 µM), actives largely listed as activators; actives 0.1% (n = 45,000); AID 1159614; further: potency means the concentration at half of the fitted maximal effect; 0% is about no effect; nearly all actives have a fitted effect of over 65% in size
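Brain-derived Twitcher mouse 145M-Twi cells stably expressing human GALC-G270D or wild-type GALC, treated live, then residual GALC activity read by fluorescence of HMU-b-Gal substrate (0.1 mM final) in citrate-phosphate buffer pH 5.2 with sodium taurocholate. Signal increase indicates enhancement.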
GALK inh – inhibitors of human galactokinase (GALK); Potency, µM (top dose mostly 57.5 µM), inactives show at the highest dose activity, negative = inhibition, most hits filed as inhibitors; AID 1347072; recombinant GALK, Kinase-Glo ATP luminescence, 1 h; 44,000 tested, under 10 active; P51570;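 further: plate controls were full GALK reaction for no effect and reaction lacking GALK for full effect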
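5 nM GALK with 35 µM ATP and 100 µM galactose in HEPES pH 8.0, MgCl2, NaCl, DTT, BSA; 1 h RT reaction, remaining ATP detected by Kinase-Glo Plus luminescence after 10 min; qHTS concentration series.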
TSG101-PTAP inh – inhibitors of HIV-1 PTAP binding to human TSG101, validation; 44,000 tested, under 10 active; Fluorescence polarization, FITC-PTAP peptide/Tsg101, 20 min; Potency, µM (series often up to 115 µM), most hits filed as inhibitors; AID 1347069; further: potency means the concentration at half of the fitted maximal effect; 0% is about no effect
Target sequence (Q99816 whole entry, looked up): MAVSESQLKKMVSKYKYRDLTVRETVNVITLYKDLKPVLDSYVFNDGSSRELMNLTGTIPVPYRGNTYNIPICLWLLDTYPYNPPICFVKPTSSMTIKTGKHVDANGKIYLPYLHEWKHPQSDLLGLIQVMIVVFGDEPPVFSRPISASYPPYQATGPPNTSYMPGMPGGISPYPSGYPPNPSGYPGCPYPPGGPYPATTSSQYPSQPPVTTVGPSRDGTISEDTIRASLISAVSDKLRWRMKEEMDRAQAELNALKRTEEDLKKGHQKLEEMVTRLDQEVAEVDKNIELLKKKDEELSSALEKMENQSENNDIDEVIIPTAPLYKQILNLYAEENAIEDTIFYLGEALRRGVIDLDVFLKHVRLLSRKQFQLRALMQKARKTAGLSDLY
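Fluorescence polarization binding of Tsg101 binding domain (10 uM final) to FITC-labeled PTAP-motif peptide (50 nM final) in HEPES pH 7.5/NaCl/Tween 20/EDTA/TCEP buffer; 20 min at r.t. Actives by curve class, <25 µM, efficacy <60% inhibition.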
An asterisk follows results filed as active; i = inactive; / = no result given. This excerpt belongs to a sample that is enriched for hits. The call rests on the fitted dose curve; in most records, active means well fitted curve in the direction sought with a large enough effect; inconclusive means small, poorly fitted or top-dose-only effect, or another doubt; inactive means no such curve, though single readings can be large; an effect the other way counts as inactive or inconclusive.

SMILES | B2AR arrestin ag | GALC G270D up | GALK inh | TSG101-PTAP inh
CCOCCCn1c(=N)c(C(=O)NC(C)c2ccccc2)cc2c(=O)n3cccc(C)c3nc21 (stereo not drawn) | i | 20µM* | 1% | i
CCOC(=O)C(O)c1ccccc1 (stereo not drawn) | / | i | / | /
CCNC(=O)[C@@H]1CCCN1C(=O)[C@H](CCCN=C(N)N)NC(=O)[C@H](CC(C)C)NC(=O)CNC(=O)[C@H](Cc1ccc(O)cc1)NC(=O)[C@H](CO)NC(=O)[C@H](Cc1c[nH]c2ccccc12)NC(=O)[C@H](Cc1cnc[nH]1)NC(=O)[C@@H]1CCC(=O)N1 | / | i | / | /
C[C@@H](O[C@H]1OCCN(Cc2n[nH]c(=O)[nH]2)[C@H]1c1ccc(F)cc1)c1cc(C(F)(F)F)cc(C(F)(F)F)c1 | / | i | / | /
O=c1[nH]c(=O)n([C@H]2O[C@H](CO)[C@@H](O)[C@@H]2O)cc1/C=C\Br | / | i | / | /
CCC(C(=O)O)c1ccc(N2Cc3ccccc3C2=O)cc1 (stereo not drawn) | / | i | / | /
C[C@H]1C[C@H]2[C@@H]3CCC4=CC(=O)C=C[C@]4(C)[C@H]3C(=O)C[C@]2(C)[C@@]1(O)C(=O)CO | / | i | / | /
Cc1cccn2c(=O)c3cc(C(=O)NCc4ccccc4)c(=N)n(CCOCCO)c3nc12 | i | 10µM* | 6% | i
CCCC(=O)O[C@]1(C(=O)CC)CC[C@H]2[C@@H]3CCC4=CC(=O)CC[C@]4(C)[C@H]3[C@@H](O)C[C@@]21C | / | i | / | /
CCn1c(=N)c(C(=O)NC2CCCCC2)cc2c(=O)n3cccc(C)c3nc21 | i | 28µM* | 0% | i
CCCCC(CC)CNC(=O)CC(C)OC(=O)CCC(=O)O (stereo not drawn) | / | i | / | /
Cc1sccc1Br | / | i | / | /
COc1cc2cc(CNc3ccccc3)c(=O)n(CC(=O)Nc3cc(C)cc(C)c3)c2cc1OC | i | 40µM* | 3% | i
O=C(c1cc(O)c(O)c(O)c1)c1ccc(O)c(O)c1O | / | i | / | /
COc1cccc(NC(=O)/C(C#N)=C/c2ccc(-c3ccc(C)cc3)o2)c1 | i | i | 2% | 40µM*
Cc1cc(CCCOc2c(C)cc(-c3noc(C(F)(F)F)n3)cc2C)on1 | / | i | / | /
OC1(c2ccccc2)CCNCC1 | / | i | / | /
COC(=O)c1cc(Cl)ccc1OC | / | i | / | /
O=C(CCSc1nc(-c2ccco2)cc(C(F)(F)F)n1)Nc1cccc(O)c1 | i | 22µM* | 1% | i
CN1Cc2cc(C(=O)N3CCC(C4CCNCC4)CC3)ccc2NC(CC(=O)O)C1=O (stereo not drawn) | / | i | / | /
COc1ccc(-c2ccc3c(N)c(C(=O)Nc4cc(F)ccc4C)sc3n2)cc1 | i | 16µM* | 2% | i
Cc1ccc2nc(-c3ccc(NC(=O)C(F)(F)F)cc3)sc2c1 | i | 14µM* | 1% | i
CN(C)[C@@H](CCOc1cccc2ccccc12)c1ccccc1 | / | i | / | /
Cc1onc(-c2c(Cl)cccc2Cl)c1C(=O)Cl | / | i | / | /
Cc1[nH]cnc1-c1ccc(Cl)cc1 | / | i | / | /
SMILES | B2AR arrestin ag | GALC G270D up | GALK inh | TSG101-PTAP inh
O=C1CC2(CCCC2)CC(=O)N1 | / | i | / | /
Cc1c(-c2ccc(Cl)cc2)c(=O)oc2c(CN3CCN(C)CC3)c(O)ccc12 | i | i | 0% | i
CCN(CC)S(=O)(=O)c1ccc2c(c1)c(=O)c(C(=O)N(C)Cc1ccccc1)cn2C | i | 25µM* | 6% | i
COc1ccc(/C=C/c2nc(C#N)c(N3CCCCC3)o2)cc1OC | i | 28µM* | 2% | i
Cc1ccc(NC(=O)CCSc2nc(-c3ccco3)cc(C(F)(F)F)n2)cc1F | i | i | 2% | i
Cc1ccc(-c2ccccc2C#N)cc1 | / | i | / | /
CCCSS/C(CCO)=C(\C)N(C=O)Cc1cnc(C)nc1N | / | i | / | /
O=C(CCOCCOCCOCCOCCC(=O)Nc1c(I)cc(I)c(C(=O)O)c1I)Nc1c(I)cc(I)c(C(=O)O)c1I | / | i | / | /
O=C(O)[C@H](O)c1ccccc1 | / | i | / | /
C[C@@H]1C[C@H]2[C@@H]3CCC4=CC(=O)C=C[C@]4(C)[C@@]3(F)[C@@H](O)C[C@]2(C)[C@@]1(O)C(=O)COC(=O)c1ccncc1 | / | i | / | /
COc1ccccc1N1CCN(CC(O)COc2cc(OC)c(OC)c(OC)c2)CC1 (stereo not drawn) | / | i | / | /
Cc1ccc(C(C)OC(=O)C2(C)CCC(C(=O)O)C2(C)C)cc1 (stereo not drawn) | / | i | / | /
CC(C)C(=O)Nc1cccc(C2CN3CCSC3=N2)c1 (stereo not drawn) | / | i | / | /
C/C(=N/NC(=O)c1ccncc1)C(=O)O | / | i | / | /
